Pf growth 48h: P. falciparum growth inhibition at 48 hours (one generation) | Potency, µM (doses to about 28.7 µM), for the others: at the top dose activity change, negative = inhibition, most hits filed as inhibitors | P. falciparum luciferase growth in erythrocytes, 48 h | hit rate 5.9% among 310,000; note: % is set by controls: 0 for no effect and ±100 for the full control effect
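Here the parasites carry a stable luciferase gene and grow inside erythrocytes in Albumax-based RPMI medium with compound for one erythrocytic cycle. Activity is scored as loss of luminescent signal.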
AmpC detergent: blocks E. coli AmpC beta-lactamase in detergent assay | AmpC hydrolysis of nitrocefin, absorbance 480 nm, 0.01% Triton | AID 485294 | hit rate 0.041% among 370,000 | Potency, µM (doses to about 114 µM), without a hit: top-dose activity change, negative = inhibition, most hits filed as inhibitors;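 note: 0% = no-compound wells and -100% = no-enzyme wells; nearly all actives have a fitted effect of over 25% in size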
Target sequence (P00811 whole entry, looked up): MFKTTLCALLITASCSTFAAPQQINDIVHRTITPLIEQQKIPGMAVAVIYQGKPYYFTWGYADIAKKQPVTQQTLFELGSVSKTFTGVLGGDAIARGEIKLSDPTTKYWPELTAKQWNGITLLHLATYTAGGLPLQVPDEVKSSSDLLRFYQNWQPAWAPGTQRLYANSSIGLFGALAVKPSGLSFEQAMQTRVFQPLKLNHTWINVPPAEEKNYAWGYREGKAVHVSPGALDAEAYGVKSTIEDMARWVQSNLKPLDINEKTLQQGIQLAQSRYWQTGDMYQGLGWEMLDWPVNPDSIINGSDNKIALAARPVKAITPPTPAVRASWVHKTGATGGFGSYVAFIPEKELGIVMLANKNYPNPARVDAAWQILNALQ
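20 mM phosphate pH 7.0 + 0.01% (detergent screen) or 0.0001% Triton X-100; 5.3 nM AmpC reagent; cpd preinc 15 min RT; nitrocefin (800 uM stock) to start; A480 q20 s × 4 min; Activity was normalised to no-enzyme and no-compound control wells.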
Pf growth 96h: P. falciparum growth inhibition at 96 hour, primary screen for plastid delayed-death inhibitors; P. falciparum luciferase reporter growth, 96 h; Potency, µM (doses to about 28.7 µM), for the others: at the top dose activity change, negative = inhibition, actives largely listed as inhibitors; hit rate 6.9% among 320,000; AID 504834; note: % is set by controls: 0 for no effect and ±100 for the full control effect
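P. falciparum expressing integrated firefly luciferase grown in erythrocytes (2% hematocrit, 0.05% parasitemia final) with compounds for 96 hours at 37 C, 5% CO2. Growth inhibition read as loss of luminescence after adding luciferase detection reagent.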
AmpC no deterg: blocks E. coli AmpC beta-lactamase in detergent-free assay. AmpC nitrocefin hydrolysis, absorbance 480 nm, 0.0001% Triton. Potency, µM (highest dose often 57.1 µM), without a hit: top-dose activity change, negative = inhibition, usual class: inhibitors. hit rate 0.52% among 330,000. AID 485341;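 note: plate controls were no compound for no effect and no enzyme for full effect; nearly all actives have a fitted effect of over 20% in size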
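20 mM phosphate pH 7.0 + 0.01% (detergent screen) or 0.0001% Triton X-100; 5.3 nM AmpC reagent; cpd preinc 15 min RT; nitrocefin (800 uM stock) to start; A480 q20 s × 4 min; Activity was normalised to no-enzyme and no-compound control wells.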
SARS PLpro yeast: SARS-CoV PLP inhibition in yeast; S. cerevisiae expressing SARS-CoV PLpro, growth rescue; Potency, µM (titrated, usually from 32.9 µM), without a hit: at the highest dose activity, positive = growth rescue, usual class: activators; hit rate 0.19% among 330,000; AID 485353; calls by dose curve; note: 0% is about no effect; nearly all actives have a fitted effect of over 55% in size
Sm TGR block: S. mansoni TGR enzyme inhibition | Q962Y6 | purified TGR, DTNB reduction, TNB absorbance 405 nm | Potency, µM (titrated, usually from 114 µM), inactives show top-dose activity change, negative = inhibition, usual class: inhibitors | hit rate 3% among 360,000; note: % is set by controls: 0 for no effect and ±100 for the full control effect; nearly all actives have a fitted effect of over 60% in size
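First, TGR (20 nM dispensed) and NADPH were mixed with compound. Second, a 15 min room-temperature incubation followed. Third, further NADPH and then DTNB were added to start the reaction. Finally, TNB absorbance was monitored kinetically.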
Active calls of the source: *; ? = inconclusive; · = not tested or not shown; [ ] = dose if it differs, or a comment. Sampled rows, rich in hits. Any-hit rate of the full collection: about 12%. Unless noted, calls come from the whole dose curve; as a rule, active = well fitted curve in the direction sought with a large enough effect; inconclusive = small, poorly fitted or top-dose-only effect, or another doubt; inactive = no such curve, though single readings can be large; an effect the other way counts as inactive or inconclusive. Potency is the fitted concentration of half-maximal effect.

SMILES | Pf growth 48h | AmpC detergent | Pf growth 96h | AmpC no deterg | SARS PLpro yeast | Sm TGR block
Cc1ccc(S(=O)(=O)n2nc(OC(=O)c3c(F)cccc3Cl)cc2N)cc1 | 17% | 2% | ? | -24% | -3% | 5%
CN(C(=O)COC(=O)C1CCN(S(=O)(=O)c2ccc3c(c2)OCCO3)CC1)C1CCCCC1 | 10% | -12% | 11% | 79% | -9% | -1%
Cc1ccc(C(=O)Nc2ccccc2)cc1S(=O)(=O)N1CCN(C)CC1 | ? | -10% | ? | -16% | 1% | -10%
CCCCOC(=O)CSc1n[nH]c(=O)[nH]c1=O | · | 1% | 13µM* | -5% | 11% | -1%
COC(=O)c1ccc(N2C(=O)CC(Sc3n[nH]c(C)n3)C2=O)cc1 (configuration not stated) | 0% | -9% | -15% | -6% | -16% | 1.4µM*
O=C(Nc1ccc(F)c(Cl)c1)Nc1ccc(Cl)cn1 | 3% | -8% | 28% | -16% | 0% | ·
Cc1ccc2c(c1)-c1onc(C(=O)N3CCN(c4cc(C)ccc4C)CC3)c1CO2 | · | 5% | · | · | · | -8%
C#CCN1C(=O)C(O)(c2c(C)[nH]c3ccccc23)c2ccccc21 (configuration not stated) | -1% | 6% | 33% | -21% | -2% | 7%
O=C(CSc1ccccc1)NCCCc1ccccc1 | 6% | ? | 15µM* | -11% | 0% | 11%
CCOCCCn1c(C)nc2c(c1=O)c1nc3ccccc3nc1n2-c1ccc(C)cc1 | 0% | -2% | ? | -7% | -1% | -3%
C=CS(=O)(=O)c1ccc(Oc2ccc(S(=O)(=O)C=C)cc2)cc1 | 6% | -8% | · | -25% | -86% | 2.5µM*
Cc1cccc(N(Cc2ccccc2)C(=O)Cc2ccc(S(=O)(=O)N3CCOCC3)s2)c1 | 13µM* | ? | ? | 134% | 4% | -11%
CC1(C(=O)CSc2n[nH]c(-c3ccccc3Cl)n2)CCC(=O)O1 (configuration not stated) | 69% | 2% | 0% | -29% | 8% | -18%
COc1ccc(-c2cc(C(=O)N(C)Cc3cccc(OC)c3OC)c3ccccc3n2)cc1OC | 9.3µM* | 5% | ? | 144% | -2% | -6%
CCC1CCCCN1C(=O)CSc1nc2c([nH]c3ccccc32)c(=O)n1C (configuration not stated) | 9.3µM* | ? | -1% | -15% | -13% | 5%
CC(C)Oc1cccc(C(=O)C2CCCN(C(=O)c3cncs3)C2)c1 (configuration not stated) | 3% | 0% | ? | 54% | -2% | 30%
O=C(Nc1cccs1)Nc1ccc(F)cc1F | 65% | 31% | ? | -20% | -2% | 0%
O=[N+]([O-])c1cccc(/C=N/Nc2nc(NCc3ccccc3)nc(N3CCOCC3)n2)c1O | 6.6µM* | -4% | ? | 27% | -1% | 0%
Cc1ccc(NC(=O)CN2C(=O)CSc3ccc(S(=O)(=O)N(C)C)cc32)c(C)c1 | · | -7% | · | · | · | -1%
COc1ccc(-c2csc(NC(=S)NC(=O)c3cccs3)n2)cc1OC | 12µM* | -2% | ? | -8% | -2% | -20%
CCCNC(=O)c1ccc(N2CCC3(CC2)CC(c2cccc(Br)c2)=NO3)c(NC(=O)c2ccc(Br)cc2)c1 | ? | -9% | ? | -17% | 0% | 0%
Cc1ccc(S(=O)(=O)n2nccc2-c2c(-c3ccc(Cl)cc3)noc2C)cc1 | 0.66µM* | -5% | 0.37µM* | -26% | 1% | 1%
O=C(COC(=O)c1ccccn1)c1cccc(Br)c1 | 6% | 0% | 3% | -40% | -4% | 10%
Cc1cc(C(C)(C)C)oc1C(=O)N(CC(=O)NC1CCCC1)Cc1ccccc1Cl | ? | 6% | 9.3µM* | 5.6µM* | -16% | -2%
Nc1cccc(CCc2ccncc2)c1 | ? | 2% | -1% | -60% | 0% | -2%
SMILES | Pf growth 48h | AmpC detergent | Pf growth 96h | AmpC no deterg | SARS PLpro yeast | Sm TGR block
COc1ccc(NC(=O)CN2CCN(c3nc(-c4cccc(OC)c4)cs3)CC2)cc1 | 8.3µM* | -2% | 43% | 43% | -23% | 0%
CCNC(=O)C1CN(S(=O)(=O)c2ccccc2)CCN1S(=O)(=O)c1ccccc1 (configuration not stated) | 12% | ? | 2.3µM* | -7% | -4% | 2%
CC(C)c1ccc(S(=O)(=O)N2CCC(C(=O)NCC3(N(C)C)CCCCC3)CC2)cc1 | ? | -2% | ? | 56% | 0% | -2%
CCOc1ccc(C2C(C(=O)c3ccc(C)o3)=C(O)C(=O)N2CCCN(CC)CC)cc1 (configuration not stated) | -4% | -4% | 0% | -6% | 0% | 35µM*
CC(=O)Nc1cccc(C(=O)N2CCC(n3nccc3NC(=O)CC(C)C)CC2)c1 | 6% | ? | 32% | -12% | -2% | 2%
CC(Oc1ccc(-c2ccccc2)c(F)c1)c1ccn(S(=O)(=O)c2ccc(Br)cc2)n1 (configuration not stated) | ? | -2% | 10µM* | -38% | -6% | -1%
COc1ccc(-n2c(C)c([N+](=O)[O-])c3ccc(O)c(CN4CCCCC4)c32)cc1 | · | ? | · | 34% | -4% | 11%
COc1cc(CN2CCCC(N3CCc4ccccc4C3)C2)c(Cl)cc1O (configuration not stated) | ? | 2% | 2.9µM* | 27% | 13% | ?
COc1ccc(NC(=S)Nc2ccccc2SC)c(OC)c1 | 27% | -5% | 54% | -12% | -2% | -31%
COc1cccc(-c2cc(-c3cccnc3)nc(N)c2C#N)c1 | -5% | -4% | -11% | -6% | 1% | 6%
CCOC(=O)/C(=C/c1ccc(OC(=O)c2ccncc2)cc1)C(C)=O | 10% | -4% | 17% | 4% | -11% | ?
CCC1=Nc2cc(C(=O)NCCCN3CCN(C)CC3)ccc2Sc2ccccc21 | ? | 3% | 22% | 158% | 2% | -2%
CCCOC(=O)/C(=C\c1ccc([N+](=O)[O-])o1)NC(=O)c1ccccc1 | ? | -8% | 0.41µM* | -28% | -17% | -24%
O=C(NCc1ccc(F)cc1)c1cc(-c2ccncc2)nc2ccccc12 | 3.7µM* | ? | ? | 122% | 0% | -8%
N#C/C(=C\c1ccc(N2CCOCC2)o1)C(=O)Nc1ccc(O)cc1 | ? | -2% | -16% | -30% | 0% | ·
CN(C)CCCNC(=O)CC(c1ccc(F)cc1)c1ccco1 (configuration not stated) | 1% | ? | ? | -12% | -2% | -13%
Cc1nc2ccccc2c(=O)n1NC(=O)c1ccco1 | -10% | -4% | -6% | -23% | 9% | -7%
Cc1cn2c(=O)c(S(=O)(=O)Nc3ccc(N4CCOCC4)cc3)c(C)nc2s1 | · | 14% | · | · | · | 5%
